# Reference: PubChem BioAssay (EPA / NIEHS)
# Values joined by “and” are separate entries in the source; they are usually repeats but may differ in a detail not shown here. Identical values can stand only once. Results filed as inconclusive are left out. The source holds several records for some structures; these can differ, active in one and inactive in another. Active and inactive are the calls of the source. How the source made its calls, unless noted: active means hit-call score of the fitted dose curve at least 0.9, where 1 is the maximum; inactive means score below 0.9.
# Tests used:
# [1] = CCTE_Shafer_MEA_dev_inter_network_spike_interval_mean: CCTE's Neural Network Formation Assay for Mean Inter-network Spike Interval, Shafer Lab (AID 2284047)
# How it was run: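 Primary rat cortical neurons on PEI-coated 48-well MEAs (16 electrodes/well) were exposed from plating day 0 to DIV 12, with dosing renewed at DIV 5 and 9. Recordings at DIV 5, 7, 9, 12 were collapsed by trapezoidal AUC, loss-of-signal fit vs DMSO.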
# [2] = CCTE_Shafer_MEA_dev_network_spike_number: CCTE's Neural Network Formation Assay for Number of Network Spikes, Shafer Lab (AID 2284048);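 further: synchronized bursts across electrodes counted on days 5 7 9 12 and integrated as AUC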;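 on AC50: fit as a loss of signal meaning fewer network spikes than DMSO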
# How it was run: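 Rat cortical primary cultures on 48-well MEA (16 electrodes/well); continuous exposure DIV 0–12, full medium and treatment exchange DIV 5, 9. Readout: network spike count, AxIS adaptive detection, recordings DIV 5/7/9/12 collapsed to AUC; loss-of-signal fit, DMSO baseline.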
# [3] = CCTE_Shafer_MEA_dev_network_spike_peak: CCTE's Neural Network Formation Assay for Mean Number of Electrodes in Network Spike, Shafer Lab (AID 2284049);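 on AC50: fitted for loss of signal meaning fewer electrodes in network spikes than DMSO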
# How it was run: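 Network-spike peak electrode count from recordings on days 5, 7, 9 and 12 was combined as trapezoidal area under the curve. Rat cortical cultures were treated continuously from plating, with compound renewed at each feed (DIV 5, 9); fits versus DMSO.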
# DIO2 (gene 1734) = test: CCTE_GLTED_hDIO2: CCTE's human Deiodinase 2 (DIO2) Inhibition Assay, Great Lakes Toxicology and Ecology Division (GLTED) Lab (AID 2284050; active means hit-call score of the fitted dose curve at least 0.9, where 1 is the maximum)
# How it was run: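 Iodide released by human deiodinase 2 over 3 h with test chemical, measured spectrophotometrically via Sandell-Kolthoff cerium/arsenic reaction. Run n=3; inhibition referenced to DMSO.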
# [4] = CCTE_Shafer_MEA_dev_spike_duration_mean: CCTE's Neural Network Formation Assay for Mean Spike Duration, Shafer Lab (AID 2284051);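 further: mean network spike duration pooled as area under curve over DIV 5 to 12 recordings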;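 on AC50: potency for a decrease in mean network spike duration versus DMSO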
# How it was run: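 Rat cortical primary cultures, 48-well MEA (16 electrodes/well); compound from plating, renewed DIV 5, 9. Network spike duration (AxIS adaptive detector) recorded DIV 5/7/9/12, combined as trapezoidal AUC; loss direction vs DMSO.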
# [5] = CCTE_Shafer_MEA_dev_network_spike_duration_std: CCTE's Neural Network Formation Assay for Standard Deviation of Network Spike Duration, Shafer Lab (AID 2284052);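 further: area under curve of spike duration SD across recording days 5 to 12; hits are decreases in network spike duration SD versus DMSO vehicle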
# How it was run: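 Rat cortical cultures, 1.5 x 10^5 cells/well, exposed continuously from plating to DIV 12 with media/compound renewal at DIV 5, 9. Spontaneous activity recorded DIV 5/7/9/12, AxIS adaptive spike detector; AUC across days; negative direction vs DMSO.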
# [6] = CCTE_Shafer_MEA_dev_per_network_spike_spike_number_mean: CCTE's Neural Network Formation Assay for Mean Number of Spikes in a Network Spike, Shafer Lab (AID 2284053);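 on AC50: fitted as decrease in spikes per network spike relative to DMSO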
# How it was run: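 Rat cortical primary cultures on 48-well MEA; compound from day 0, re-dosed with full media change DIV 5, 9. Recorded DIV 5, 7, 9, 12; spikes in 0.05 s window at network-spike peak ÷ total network spikes; AUC; loss vs DMSO.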
# DIO3 (gene 1735) = test: CCTE_GLTED_hDIO3: CCTE's human Deiodinase 3 (DIO3) Inhibition Assay, Great Lakes Toxicology and Ecology Division (GLTED) Lab (AID 2284055; active means hit-call score of the fitted dose curve at least 0.9, where 1 is the maximum;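 on AC50: potency is for inhibition seen as loss of released iodide signal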)
# How it was run: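 Inhibition is read as reduced iodide release, measured spectrophotometrically by the Sandell-Kolthoff cerium/arsenic reaction. Adenovirus-expressed human DIO3 enzyme is exposed to chemical for 3 h, n=3 plates. Iodinated chemicals, nitrite, iron or thiocyanate may interfere.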
# [7] = UKN5_HCS_SBAD2_cell_viability: Viability Assessment in the University of Konstanz (UKN) Leist Lab Neurite Outgrowth Assay in human iPSC-derived immature Dorsal Root Ganglia Neurons (UKN5) (AID 2284056)
# How it was run: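 iPSC-derived immature peripheral neurons (SBAD2) seeded on Matrigel with CHIR99021, SU5402 and DAPT, dosed 1 h later for 24 h. Viability from Hoechst H-33342 and calcein-AM live staining, high-content imaging; bidirectional fit versus DMSO.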
# [8] = CCTE_Shafer_MEA_dev_LDH: CCTE's Lactate Dehydrogenase Assay for Cytotoxicity in the Neural Network Formation Assay, Shafer Lab (AID 2284068; active means hit-call score of the fitted dose curve at least 0.9, where 1 is the maximum;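 further: exposure for twelve days from plating with re-dosing on DIV 5 and 9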)
# How it was run: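 Rat cortical primary neurons, MEA culture; dosing day 0–12, full medium plus compound exchange DIV 5, 9. Read-out: LDH enzyme activity, spectrophotometric. DMSO = negative control/baseline; signal loss → cytotoxicity.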
# [9] = CCTE_Shafer_MEA_acute_AB: CCTE's Alamar Blue Assay for Cytotoxicity in the Neural Acute Assay, Shafer Lab (AID 2284069; active means hit-call score of the fitted dose curve at least 0.9, where 1 is the maximum;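 further: active compounds lower the viability signal compared with DMSO wells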)
# How it was run: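 Read-out: resazurin fluorescence (ex 544, em 590 nm) after CTB reagent at 1:6 dilution in fresh media. Cells: primary rat cortical neuron networks, DIV 13 or 15, chemically exposed on MEA plates; DMSO as negative control/baseline.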
# [10] = UKN5_HCS_SBAD2_neurite_outgrowth: University of Konstanz (UKN) Leist Lab Neurite Outgrowth Assay in human iPSC-derived immature Dorsal Root Ganglia Neurons (UKN5) (AID 2284070); conditions: actives raise or lower the signal
# How it was run: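 Neurite area from calcein-AM high-content images after 24 h exposure (staining included), with H-33342 for viability, fitted both directions against DMSO. Cells: thawed immature SBAD2 peripheral neurons, 100.000 cells/cm2, with CHIR99021, SU5402, DAPT; dosing 1 h after seeding.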
# [11] = CCTE_Shafer_MEA_dev_mutual_information_norm: CCTE's Neural Network Formation Assay for Mutual Information Normalization, Shafer Lab (AID 2284091);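 on AC50: mutual information between electrodes summarised as area under curve across four recording days; potency is for a decrease in mutual information relative to DMSO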
# How it was run: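 Neurons from rat cortex were seeded at 1.5 x 10^5 cells/well onto PEI-coated MEAs in a laminin drop, then exposed to compound from day 0 for twelve days. Network recordings on four days gave mutual information, summarised by AUC relative to DMSO.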
# [12] = CCTE_Shafer_MEA_dev_correlation_coefficient_mean: CCTE's Neural Network Formation Assay for Mean Correlation Coefficient, Shafer Lab (AID 2284093);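 on AC50: well mean pairwise spike train correlation integrated as AUC over recording days 5 to 12; potency fitted for loss of correlation relative to DMSO vehicle wells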
# How it was run: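 Rat cortical cultures, 1.5 x 10^5 cells/well, dosed from day 0 for 12 days. Spontaneous spikes recorded DIV 5/7/9/12; electrode-pair correlation coefficients averaged, AUC taken. Fit in loss direction vs DMSO.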
# [13] = UKN2_HCS_IMR90_neural_migration: University of Konstanz (UKN) Leist Lab Neural Crest Cell Migration Assay in human induced IMR90 Pluripotent Stem Cells (UKN2) (AID 2284204); conditions: actives raise or lower the signal
# How it was run: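 Stopper-exclusion migration (cMINC), human iPSC-derived neural crest cells; N2-S + EGF/FGF; compound added 24 h post-stopper removal, 24 h exposure. Readout: calcein-AM/Hoechst 30 min, HCS fluorescence imaging; bidirectional fitting, DMSO baseline.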
# [14] = UKN4_HCS_LUHMES_neurite_outgrowth: University of Konstanz (UKN) Leist Lab Neurite Outgrowth Assay in human LUHMES cells (UKN4) (AID 2284206); conditions: actives raise or lower the signal
# How it was run: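 After 24 h compound treatment beginning shortly after replating of 2-day-differentiated LUHMES cells, calcein-AM and H-33342 live staining allowed high-content imaging of neurite area and viability. Fitted bidirectionally against DMSO.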
# [15] = IUF_NPC1b_proliferation_BrdU_72hr: Leibniz Research Institute for Environmental Medicine (IUF) 72-hour Neural Progenitor Cell Bromodeoxyuridine (BrdU) Proliferation Assay (NPC1b) (AID 2284207)
# How it was run: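 Luminescent BrdU ELISA measured DNA synthesis during the last 16 h of a 72 h exposure of primary human neural progenitor spheres grown with EGF and FGF. Signal was fitted relative to DMSO controls.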
# [16] = IUF_NPC1a_proliferation_area_72hr: Leibniz Research Institute for Environmental Medicine (IUF) 72-hour Neural Progenitor Cell Proliferation Area Assay (NPC1a) (AID 2284208)
# How it was run: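 hNPC spheres (human fetal cortex, GW 16-19), one per poly-Hema U-bottom well; EGF+FGF medium; dosed day 0, no re-dosing; 72 h, 37C, 5% CO2; phase-contrast sphere area; DMSO = baseline; minus-GF = positive ctrl.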
# [17] = CCTE_Mundy_HCI_Cortical_Synap_Neur_Matur_NeuriteSpotCountPerNeuriteLength: CCTE's Synaptogenesis and Neurite Maturation Assay in rat cortical cells for Neurite Spot Count per Neurite Length, Mundy Lab (AID 2284210)
# How it was run: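 Read-out: synaptophysin puncta counted along MAP2-stained neurites, normalised to neurite length, by automated high-content imaging. Rat cortical cells; AraC DIV 5; chemical dosing DIV 7; termination DIV 12. DMSO baseline.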
# [18] = CCTE_Shafer_MEA_acute_LDH: CCTE's Lactate Dehydrogenase Assay for Cytotoxicity in the Neural Acute Assay, Shafer Lab (AID 2284086; active means hit-call score of the fitted dose curve at least 0.9, where 1 is the maximum;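 further: active means LDH release rises above DMSO vehicle level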)
# How it was run: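 LDH released during 40 min compound exposure of primary rat cortical cultures, quantified by absorbance at 490 nm in collected medium. Fitting direction positive versus DMSO vehicle.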
smiles,measurement,setting,value
O=S(=O)(O)C(F)(F)C(F)(F)C(F)(F)C(F)(F)C(F)(F)C(F)(F)C(F)(F)C(F)(F)F,outcome,[1],inactive
same,outcome,[2],inactive
same,AC50,[3],50 µM (active)
same,outcome,[3],inactive
same,AC50,DIO2 (gene 1734),95 µM (active) [middle of 4 runs]
same,AC50,[4],50 µM (active)
same,outcome,[4],inactive
same,outcome,[5],inactive
same,AC50,[6],50 µM (active)
same,outcome,[6],inactive
same,outcome,DIO3 (gene 1735),inactive
same,AC50,[7],770 µM (active)
same,AC50,[8],16.4 µM (active)
same,outcome,[8],inactive
same,outcome,[9],inactive
same,AC50,[10],752 µM (active)
same,AC50,[11],25 µM (active)
same,outcome,[11],inactive
same,AC50,[12],68.6 µM (active)
same,outcome,[12],inactive
same,AC50,[13],114 µM (active)
same,outcome,[13],inactive
same,AC50,[14],19.1 µM (active)
same,AC50,[15],12.6 µM (active)
same,outcome,[15],inactive
same,outcome,[16],inactive
same,outcome,[17],inactive
CCOCN(C(=O)CCl)c1c(C)cccc1CC,AC50,DIO2 (gene 1734),58.9 µM (active)
same,AC50,DIO3 (gene 1735),58.1 µM (active)
CCC(C)(C)C(=O)OC1=C(c2ccc(Cl)cc2Cl)C(=O)OC12CCCCC2,outcome,[1],inactive
same,outcome,[2],inactive
same,outcome,[3],inactive
same,outcome,[4],inactive
same,outcome,[5],inactive
same,outcome,[6],inactive
same,outcome,[8],inactive
same,outcome,[9],inactive
same,outcome,[18],inactive
same,outcome,[11],inactive
same,outcome,[12],inactive
same,outcome,[14],inactive
same,outcome,[15],inactive
same,outcome,[16],inactive
same,outcome,[17],inactive
CCCN(CCC)c1c([N+](=O)[O-])cc(C(F)(F)F)cc1[N+](=O)[O-],outcome,[9],inactive
same,outcome,[18],inactive
CNC(=O)/C=C(\C)OP(=O)(OC)OC,outcome,[9],inactive
same,outcome,[18],inactive
C[C@H]1[C@H](c2ccc(Cl)cc2)SC(=O)N1C(=O)NC1CCCCC1,outcome,[18],inactive
CC[C@H](C)[C@H]1O[C@]2(C=C[C@@H]1C)C[C@@H]1C[C@@H](C/C=C(\C)[C@@H](O[C@H]3C[C@H](OC)[C@@H](O[C@H]4C[C@H](OC)[C@@H](O)[C@H](C)O4)[C@H](C)O3)[C@@H](C)/C=C/C=C3\CO[C@@H]4[C@H](O)C(C)=C[C@@H](C(=O)O1)[C@]34O)O2 (tested in a mixture with another compound),outcome,[1],inactive
same,AC50,[2],27.5 nM (active) and 2.25 nM (active)
same,AC50,[3],16.4 nM (active) and 2.37 nM (active)
same,AC50,[4],3.01 nM (active) and 0.926 nM (active)
same,AC50,[5],2.28 nM (active) and 0.912 nM (active)
same,AC50,[6],6.69 nM (active) and 2.06 nM (active)
same,AC50,[8],522 nM (active) and 0.537 nM (active)
same,outcome,[18],inactive
same,AC50,[11],2.68 nM (active) and 0.647 nM (active)
same,AC50,[12],89.5 nM (active) and 4.11 nM (active)
same,AC50,[13],3.78 µM (active)
same,AC50,[15],8.2 µM (active)
same,AC50,[16],5.05 µM (active)
same,AC50,[17],2.51 µM (active)
CCCN(CCOc1c(Cl)cc(Cl)cc1Cl)C(=O)n1ccnc1,outcome,[9],inactive
same,outcome,[18],inactive
CCC(C)Nc1c([N+](=O)[O-])cc(C(C)(C)C)cc1[N+](=O)[O-] (stereo unspecified),outcome,[9],inactive
